This is an account of results in ChEMBL document CHEMBL3988442, “University of Dundee, Small-Polar-MMV Screening Library” (2021).

About 420 (0.61%) of roughly 69,000 compounds showed an effect of 50% or more. The sample as a whole holds a higher share of strong results than the screen did.

In this test the target is T1, Histidine--tRNA ligase (Leishmania infantum) (UniProt A4I591).
T1 sequence (whole entry): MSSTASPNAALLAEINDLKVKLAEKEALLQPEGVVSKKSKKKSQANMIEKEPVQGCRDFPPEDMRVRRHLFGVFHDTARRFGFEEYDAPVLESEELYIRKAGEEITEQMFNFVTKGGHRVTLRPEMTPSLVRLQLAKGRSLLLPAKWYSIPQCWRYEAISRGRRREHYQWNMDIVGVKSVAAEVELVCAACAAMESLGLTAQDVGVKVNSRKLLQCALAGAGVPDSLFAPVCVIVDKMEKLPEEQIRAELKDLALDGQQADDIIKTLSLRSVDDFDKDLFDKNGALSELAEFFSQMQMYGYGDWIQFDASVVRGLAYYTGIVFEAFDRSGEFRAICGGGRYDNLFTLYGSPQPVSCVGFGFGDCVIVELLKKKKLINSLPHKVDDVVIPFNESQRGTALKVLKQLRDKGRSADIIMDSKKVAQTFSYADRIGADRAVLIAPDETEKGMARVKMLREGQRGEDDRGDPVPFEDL
As to the kind of experiment: Leishmania infantum Histidine tRNA synthetase (LdHisRS). In kind it is functional. Further details: scale not given: in the data most compounds retested in dose-response had high values. The conditions noted are these: 30 µM.
For `Cc1ccc(OCc2occc2C(=O)N2C[C@@H]3[C@@H](CN(C)C)[C@@H]3C2)cc1`, the Percent Effect stood at 15.9%.
As to `COc1ccc2c(c1)ncn2C[C@]1(O)CCCN2CCCC[C@@H]21`, the Percent Effect was 4.2%.
As for `COCC(=O)N1C[C@@H](OCc2cccnc2)[C@H]2OCCC[C@@H]21`, the Percent Effect is 14.6%.
Regarding `Cc1nnc([C@]23COC[C@H]2CN(Cc2cnn(C)c2)C3)o1`, the Percent Effect was 27.4%.
Take `CCN(CCN1CCOCC1)C(=O)c1cccnc1`: the Percent Effect turned out to be 5.71%.
As for `Cn1cc(NC(=O)N2CCC(NS(C)(=O)=O)CC2)ccc1=O`, the figure is 91.5%.
Under `OCCNc1cc(-c2nccnc2N2CCCC2)c2cc[nH]c2n1` stands 62.8%; under `CC(C)n1nc2c(cc1=O)CN(c1ncnc3ccsc13)CC2`, 11.7%; under `O=C(NCC1CCCO1)c1nc2c(s1)CCCN2Cc1ccccc1` (stereo not given), 45.8%.
As for `COc1ccc(OC)c(C2CCN(CC(C)(C)N3CCOCC3)C2)c1` (stereo not given), the Percent Effect came to 12.7%.
Under `CN(C)S(=O)(=O)N1CC[C@]2(O)CCN(CCCc3cccnc3)C[C@@H]2C1` stands 18.4%.
As for `c1ccc(-c2cc(CN3CCCC(Cn4cncn4)C3)on2)cc1` (stereo not given), the figure is 8.55%; as for `O=C(C[C@@H]1COC[C@H]2CN(Cc3ccccc3)C[C@@H]12)N1CCCC1`, 23.1%; as for `CN(C)C(=O)CO[C@H]1CN(Cc2ccccc2)[C@@H]2CCCO[C@H]12`, 20.6%.
As for `CCCn1nc2c(cc1=O)CN(C(C)C(=O)Nc1nccs1)CC2` (stereo not given), the Percent Effect turned out to be 17.9%.
`c1ccc2c(c1)CCN(c1ncnc3sc4c(c13)CCNC4)C2`: the Percent Effect is 15.1%.
As for `NC[C@H]1CC[C@H](C(NC(=O)c2ccccn2)c2ccccn2)CC1` (stereo not given in full), the figure is 22.9%; as for `O=C(c1cocn1)N1CC[C@H]2OCC[C@@]2(COc2ncccc2F)C1`, 22.4%.
Turning to `Cc1ccccc1-c1noc(CN2CCc3nn(C)c(=O)cc3C2)n1`, the Percent Effect came out at 103%.
Under `c1ccc(Cc2noc(CN3CCc4cncnc4C3)n2)cc1` stands 43%.
As for `O=C(c1ccnnc1)N1C[C@@H](OCc2cccnc2)[C@H]2OCCC[C@H]21`, the figure is 22.9%; as for `COC(=O)CC(C1=Cc2ccccc2OC1)c1oc(C)cc(=O)c1O` (stereo not given), 23.1%.
As for `CCn1ncnc1C1CC(=O)NCc2nc(N3CCOCC3)sc21` (stereo not given), the figure is 25.3%.
Turning to `CCCN1C[C@H]2CC[C@@H]1CN(Cc1cccc(O)c1)C2`, the Percent Effect is 32.9%.
Regarding `Cn1cc(NC(=O)c2cccc3cccnc23)ccc1=O`, the Percent Effect is 20.5%.
Under `O=C(NC[C@H]1CCCC[C@H]1O)c1ccc2nc(-c3ccco3)[nH]c2c1` stands 63.4%.
Under `O=C(c1ccncc1)N1CC[C@@H]2[C@@H](CC1)OCCN2c1cccnc1` stands 17.5%; under `CN(C)C(=O)CO[C@H]1CN(Cc2nccs2)[C@@H]2COC[C@H]12`, 9.91%; under `Cc1cc(C(=O)Nc2cccn(Cc3ccc(F)cc3)c2=O)on1`, 84.1%.
As for `Cc1cccc(-c2noc(CN3CCc4nn(C)c(=O)cc4C3)n2)c1`, the figure is 87.8%; as for `CCc1ccc2c(C3CN(C(C)=O)C3)ncn2c1`, 17.6%.
`CC(C)c1cc(N2CC[C@H](F)C2)n2nccc2n1`: the Percent Effect amounted to 22.2%.
With `NCC1Cc2cc(-c3nccc(N4CCC(O)CC4)n3)cc(Cl)c2O1` (stereo not given), the Percent Effect was determined as 60%.
In the case of `CC(C)CC(=O)N1CC[C@H]2N(C)CC[C@@]2(C(=O)Nc2cccnc2)CC1`, the Percent Effect amounted to 11.7%.
As for `CCC(C)Sc1ncc(-c2c(C#N)c(N)nc3c2COCC3)cn1` (stereo not given), the figure is 2.17%.
`COC[C@@H]1CC[C@H]2[C@H](CCN2C(=O)c2ccncc2F)O1`: the Percent Effect stood at 22.6%.
Regarding `COc1ccc(N2CCC(N3CCOC(C(F)(F)F)C3)CC2)cc1` (stereo not given), the Percent Effect stood at 14.3%.
Consider `CCn1nc2c(cc1=O)CN(Cc1nc3ccccc3o1)CC2`, for which the Percent Effect turned out to be 12.9%.
In the case of `CS(=O)(=O)NC[C@@H]1OC[C@H]2CN(C(=O)c3ccc[nH]3)CC[C@H]21`, the Percent Effect was determined as -383%.
As for `O=C(O)CN1CCC(F)(F)C2(CCN(c3ccccc3)C2)C1` (stereo not given), the figure is 53.9%; as for `Cc1cccc(CO[C@@H]2CC[C@H]3[C@H]2OCCN3Cc2cc(C)on2)n1`, 22.2%.
Under `CC(C)[C@H](NC(=O)N1CCC(Cc2ccccc2)CC1)C(=O)O` stands -2.5%; under `Cc1cc(CN2CCc3cncnc3C2)on1`, 24%.
Under `CC(C)[C@H](NS(C)(=O)=O)C(=O)NCc1cc(-c2ccco2)nn1C` stands 8.57%; under `COc1ccc(C)cc1CN1CCn2cccc2C1C` (stereo not given), 42%.
For `CC(C)CS(=O)(=O)N1C[C@H]2C[C@H](C(=O)NCc3ccccc3)[C@@H](C1)O2`, the Percent Effect is 5.83%.
Under `COc1ccc(C2CC(=O)NCc3nc(N(C)C)sc32)c(O)c1` (stereo not given) stands 10.8%; under `CC(=O)N(Cc1noc(C)n1)C1CCN(Cc2ccccc2C#N)C1` (stereo not given), 2.7%; under `O=C([C@@H]1COC[C@H]2CN(C3CCOCC3)C[C@H]21)N1CCOCC1`, 30.6%.
As for `COC(=O)C1CCN(c2cc(C)nc(-c3ccncc3)n2)CC1`, the figure is 37.6%.
With `CCS(=O)(=O)N1CCO[C@H]2[C@H](Oc3ncccc3F)CC[C@@H]21`, the Percent Effect was 8.22%.
In the case of `O=C(NCc1cccs1)[C@H]1CC[C@@H]2[C@@H](CCN2Cc2ccoc2)O1`, the Percent Effect was 12.5%.
Under `COC(=O)N1CCCN(C(=O)c2cccc3cccnc23)CC1` stands 8.26%; under `Cc1ccccc1CN1C[C@@H]2COC[C@]2(CNC(=O)C2CCC2)C1`, 13.9%.
`CCO[C@@H]1CC[C@H]2[C@H]1OCCN2S(=O)(=O)C1CC1`: the Percent Effect was 4.17%.
For `Cc1cc(-c2nn(C)c(Cl)c2CN2Cc3ccccc3C(O)C2)no1` (stereo not given), the Percent Effect stood at 66.7%.
On to `CCCn1nc2c(cc1=O)CN(CC(=O)N(C)c1nccs1)CC2`, for which the Percent Effect stood at 24.6%.
Under `Cc1noc(C)c1C(=O)N1CCC(Nc2cccnn2)CC1` stands 60.5%.
Under `CN(C)C[C@@H]1C[C@@H]2CN(C(=O)Cc3cccs3)CC[C@@H]2N1C` stands 6.42%.
As for `CC(C)NC(=O)C1Cc2nc(-c3ccsc3)sc2N1CC1CC1` (stereo not given), the figure is 51.4%.
As for `CC(C)n1nc2c(cc1=O)CN(c1nc3ccccc3s1)CC2`, the Percent Effect turned out to be 18.2%.
As for `CCO[C@H]1CN(CC2CCOCC2)[C@@H]2CCCO[C@H]12`, the figure is 7.92%.
As for `CC(C)NC(=O)N1CC[C@@H]2CN(Cc3ccccc3)S(=O)(=O)[C@@H]2CC1`, the figure is 1.5%; as for `O=C(CSc1ccccc1)N1C[C@H]2CC[C@@H]1CN(Cc1ccncc1)C2`, 12.9%; as for `CNC(=O)[C@@]12CCO[C@@H]1CCN(S(=O)(=O)c1ccccc1)C2`, 15%.
Under `Cc1cccc(CN2C(=O)CC[C@@H]3[C@H]2CCN3Cc2ccc(C)s2)n1` stands 8.03%; under `Cc1csc(CNc2cccc(OCCN3CCCC3)c2)n1`, 23.2%.
Take `CC(C)[C@H](NS(C)(=O)=O)C(=O)NCc1cc(-c2ccccc2)n[nH]1`: the Percent Effect came to 17.1%.
As to `Cn1nc2c(cc1=O)CN(Cc1nc(-c3ccco3)no1)CC2`, the Percent Effect was found to be 91.4%.
Under `CC(=O)N1CC[C@H]2OCC[C@@H](C(=O)Nc3cccnc3C)[C@@H]2C1` stands 17.3%.
In the case of `CC/N=c1/c(NC(=O)NCCOC)c(O)oc2ccccc12`, the Percent Effect worked out at 12.4%.
As for `O=C(CC1=CSC2=NCCN12)N1CCCC(CCc2cccc(F)c2)C1` (stereo not given), the figure is 28.3%; as for `O=C1O[C@@H]2CN(c3cnccn3)C[C@@H]2N1CCCc1ccc(F)cc1`, 11%; as for `COc1cc(CO)c(OC)c2c1OCO2`, 18.3%.
Under `CN1CCC(O)(CCNC(=O)[C@@]23CNC[C@@H]2CN(C2CCCC2)C3)CC1` stands 10.3%; under `Cn1cccc(NC(=O)NCCOCc2ccccc2)c1=O`, 22%; under `CCO[C@@H]1C[C@H]2CN(S(=O)(=O)c3cccs3)CCN2C1`, 7.89%.
Turning to `CNc1cc(C)nc(-c2cc(NC3CCNCC3)nc3[nH]ccc23)n1`, the Percent Effect stood at 32.6%.
Under `Cc1cc(CNc2ccc3nc(C4CC4)sc3c2)no1` stands 27.6%; under `Cc1ccc(C(=O)N2C[C@@H]3CCCO[C@@H]3[C@H](N(C)Cc3ccco3)C2)o1`, 3.23%.
Under `CC(C)n1nc2c(cc1=O)CN(Cc1nnc(C3CC3)o1)CC2` stands 24.5%; under `O=C1O[C@@H]2CN(Cc3cc4ccccc4o3)C[C@@H]2N1Cc1ccccn1`, 0%.
Turning to `FC(F)(F)c1ccc(-c2cc(NC3CCNCC3)nc3[nH]ccc23)nc1`, the Percent Effect is 63.9%.
Under `Cc1ccc2[nH]c(CO[C@H]3CN(C(=O)C4CC4)C[C@H]3F)nc2c1` stands 4.05%; under `CN(CCCOc1ccccc1)C(=O)CN1CCc2cncnc2C1`, 65.2%.
Under `O=C(NC[C@@]1(COc2cnccn2)C[C@@H](O)[C@@H](O)C1)C1CC1` stands 5.41%.
With `COc1ccccc1-c1ccccc1CC1(C(=O)O)CCNCC1`, the Percent Effect was found to be 2.84%.
As for `CCC1CN(CCC(=O)N(C)C)CCN1CCOC` (stereo not given), the figure is 50%; as for `CN(C)C(=O)Cc1ccccc1NCc1cccc2cccnc12`, 13.6%.
As for `COc1ccc(-c2noc(CN3CCc4cncnc4C3)n2)cc1`, the figure is 50.4%.
As for `Brc1ccc(C2(CNCc3cc[nH]c3)CCOCC2)cc1`, the figure is 52.1%; as for `Cc1nc(CN2C[C@@H]3CN(C(=O)C4(C#N)CC4)C[C@@H]3C2=O)cs1`, 26.5%.
With `O=S(=O)(CCCn1cncn1)Cc1cccc(F)c1`, the Percent Effect is -11.8%.
Regarding `O=C([C@H]1CCS(=O)(=O)[C@@H]2CN(CCc3ccccc3)C[C@H]12)N1CCCC1`, the Percent Effect is 17.6%.
Regarding `Cc1ccc(-c2nnc(CN3CCOC(Cn4cncn4)C3)o2)cc1` (stereo not given), the Percent Effect came to 3.39%.
As for `Nc1nc2c(s1)C(c1c(F)cccc1Cl)CC(=O)N2` (stereo not given), the figure is 90%; as for `COc1cc(N2C[C@@H]3COC[C@]3(C(=O)NCc3ccccn3)C2)ncn1`, 5.26%; as for `O=C(NC[C@@]1(COc2cnccn2)C[C@@H](O)[C@@H](O)C1)C1CCCC1`, 18.9%.
Under `CSc1nsc(SCC(=O)c2cc3c(cc2Cl)NC(=O)C3)n1` stands 13.2%.
As for `O=C(NC[C@H]1CCCC[C@H]1O)c1cccc2[nH]c(-c3ccco3)nc12`, the figure is 29.7%; as for `Cc1cnc(N2C[C@H]3C[C@H](C(=O)N4CCN(C)CC4)N(C)[C@H]3C2)nc1`, 5.05%; as for `C[C@H](NS(C)(=O)=O)C(=O)NCc1cc(-c2ccco2)n[nH]1`, 51.4%.
Turning to `COCC(=O)N1C[C@H]2CNC[C@@]2(C(=O)NCc2cc(C)n[nH]2)C1`, the Percent Effect was 1.43%.
`CN1CCCN(C(=O)c2nc3c(s2)CCCN3CC2CC2)CC1`: the Percent Effect was 48%.
Under `Cc1nnc(N2CC[C@H]3O[C@H](C(=O)NCc4ccccn4)CC[C@H]32)s1` stands 20%; under `O=C(C1CCCC1)N1C[C@@H]2CCN(c3cccnc3)C[C@@H]2C1`, 14.7%; under `Cn1nc(Cn2ccnc2)c2c1CN(c1nccs1)C2`, 52.6%.
Under `CC(C(=O)NCc1ccc(N2CCNC(=O)C2)cc1)c1cccs1` (stereo not given) stands 20.9%; under `COc1ccccc1S(=O)(=O)Nc1cnc(O)cc1C`, 20.5%.
Under `CC(C)CNC(=O)[C@H]1C[C@@H]2CN(C(=O)NCC3CCCCC3)C[C@H]1O2` stands 17.2%.
